Assay results published in PubChem BioAssay (NCI).
Compounds without any hit were thinned out: in the full panel of roughly 83,000, 20% have a hit.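 Results are percent growth after 48 hours of single-concentration exposure. 100 means growth as in untreated cells, lower positive values show inhibition; negative values down to -100 show cell death.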 Unmarked numbers belong to inactive results. Calls of active or inactive are those of the source. The calls were made as follows: active = growth percent below 10; inactive = the rest.

Experiments:
Experiment in all cases: NCI-60 one-dose screen, 48 h (100 = growth as untreated, 0 = no growth, -100 = all killed)
Conditions in all cases: 10 µM
SK-MEL-2 melanoma = test system: SK-MEL-2 melanoma
EKVX NSCLC = test system: EKVX NSCLC
SN12C renal = test system: SN12C renal
UO-31 renal = test system: UO-31 renal
TK-10 renal = test system: TK-10 renal
ACHN renal = test system: ACHN renal
CAKI-1 renal = test system: CAKI-1 renal
A498 renal = test system: A498 renal
MOLT-4 leukemia = test system: MOLT-4 leukemia
CCRF-CEM leukemia = test system: CCRF-CEM leukemia

Compound	growth (SK-MEL-2 melanoma)	growth (EKVX NSCLC)	growth (SN12C renal)	growth (UO-31 renal)	growth (TK-10 renal)	growth (ACHN renal)	growth (CAKI-1 renal)	growth (A498 renal)	growth (MOLT-4 leukemia)	growth (CCRF-CEM leukemia)
CCCc1cn(CC(=O)Nc2nc3ccccc3s2)nn1	105%	101%	98.5%	65.9%	103%	101%	87.6%	129%	110%	
CC(C)(C)OC(=O)CN1CCc2c(sc3ncnc(N/N=C/c4cccc5ccccc45)c23)C1	71.1%	2.48% (active)	48.4%	3.34% (active)	50.5%	15.7%	35.1%	52.4%	9.27% (active)	
C=CCNCCN1C(=O)c2ccc3c4c(ccc(c24)C1=O)C(=O)N(CCNCC=C)C3=O	-45.9% (active)	-82% (active)	-78% (active)	-58.4% (active)	-6.43% (active)	-56.3% (active)	-64.2% (active)	-73.7% (active)	-18.3% (active)	4.83% (active)
CC(C)(C)OC(=O)CN1CCc2c(sc3ncnc(N/N=C/c4ccccc4Br)c23)C1	87.4%	44.5%	73.3%	37.6%	90.8%	56.6%	51.3%	77%	11.1%	
COc1cc(/C=C/c2cc(/C=C/c3ccc(O)c(OC)c3)nc(N)n2)ccc1O	-21% (active)	22.2%	22.1%	3.16% (active)	21.4%	13.5%	19.2%	-56.9% (active)	4.17% (active)	1.68% (active)
CC[C@@H](C(=O)[C@H](C)[C@H](O)[C@@H](C)[C@H]1O[C@H]([C@@H](CC)C(=O)N(CC)CC)CC[C@H]1C)C1O[C@]2(C=C[C@@H](O)[C@]3(CC[C@@](C)([C@H]4CC[C@](O)(CC)[C@H](C)O4)O3)O2)[C@H](C)C[C@@H]1C (stereo partly drawn)	0.113% (active)	1.82% (active)	17.4%	-5.88% (active)	24.3%	5.95% (active)	8.82% (active)	13.8%	28.9%	
CC(C)(C)OC(=O)N1CCc2c(sc3ncnc(N/N=C/c4cccc(Br)c4)c23)C1	76.1%	26.3%	50.9%	21%	56.3%	33.9%	31.4%	72.7%	18%	
C(=N\Nc1ncnc2sc3c(c12)CCNC3)/c1cccc2ccccc12	109%	92.7%	82.4%	74.4%	104%	47.9%	92%	98%	48.1%	
Cc1ccc(/C=C/C(=O)C(=O)/C=C/c2ccc(C)cc2)cc1	105%	92.7%	105%	89.7%	92%	104%	94.8%	101%	91.8%	
O=C(CCl)Oc1ccc(OC(=O)CCl)cc1	96.1%	90.4%	87.2%	64.1%	113%	75.2%	93.7%	97.4%	84.2%	13.3%
COc1ccc(/C(=N\N)C(=O)c2ccccc2)cc1 (tested in a mixture with another compound)	112%	91.4%	88.5%	81.1%	108%	98.3%	90.8%	83.2%	80.4%	88.2%
O=C1c2ccccc2C(=O)c2c1ccc1c(=O)n(-c3ccccc3C(F)(F)F)nnc21	56.5%	36.3%	5.97% (active)	22.6%	54.8%	23.6%	24.3%	82%	7.06% (active)	15%
CNC(=O)c1cc(Oc2ccc3c(c2)sc2nc(-c4ccc(NC(=O)Nc5ccc(Cl)c(C(F)(F)F)c5)cc4)cn23)ccn1	75.4%	77.3%	87.3%	73.9%	81%	82.8%	80.6%	83%	64.2%	
COc1cc(C(=O)/C=C/c2c[nH]c3ccccc23)cc(OC)c1OC	19.5%	35.2%	25.2%	20.9%	48%	18.7%	27.6%	10.2%	17.6%	
Cc1cc(=O)n2nnc3cc(C(F)(F)F)ccc3n12	99.2%	107%	106%	84%	93.6%	108%	113%	103%	91.3%	103%
CC[C@@H](C(=O)[C@H](C)[C@H](O)[C@@H](C)[C@H]1O[C@H]([C@@H](CC)C(=O)O)CC[C@H]1C)C1O[C@]2(C=C[C@@H](O)[C@]3(CC[C@@](C)([C@H]4CC[C@](O)(CC)[C@H](C)O4)O3)O2)[C@H](C)C[C@@H]1C (stereo partly drawn)	13.7%	31.3%	11.8%	34.5%	56.5%	31.2%	22.2%	-69.6% (active)	17.3%	
COc1cc(-c2nc3ccccc3o2)cc(CN2CCCCC2)c1O	89.3%	66.5%	62.1%	43.9%	129%	64.8%	85.2%	55.2%	48.8%	
CN(C)c1ncnc2c1nnn2C1OC(CO)C(O)C1O (stereo not drawn)	-17.2% (active)	39.9%	18.7%	8.73% (active)	-2.87% (active)	5.56% (active)	7.19% (active)	22.3%	8.29% (active)	8.83% (active)
COc1ccc(/C=C2\CCCC3=C2N=C2SC(C)=CN2C3c2ccc(OC)cc2)cc1 (stereo not drawn)	98.6%	99.4%	104%	82.1%	116%	106%	96.4%	76.8%	103%	104%
CCC(C)[C@H](NC(C)=O)C(=O)N[C@@H](CCCNC(=N)N)C(=O)N[C@@H](CCCCN)C(=O)N[C@@H](CC1CCC(O)CC1)C(=O)NC(C(=O)N[C@@H](CCSC)C(=O)N[C@@H](CCCNC(=N)N)C(=O)N[C@@]1(C)CCC/C=C\CCC[C@@](C)(C(=O)NC(C(=O)N[C@@H](CCC(=O)O)C(=O)N[C@@H](CC(C)C)C(=O)N[C@H](C(=O)N[C@@H](CCC(=O)O)C(N)=O)C(C)C)[C@@H](C)O)NC(=O)[C@H](CCC(N)=O)NC(=O)[C@H](CC(C)C)NC(=O)[C@H](CC(C)C)NC1=O)[C@@H](C)O (stereo partly drawn)	100%	99.5%	93.2%	106%	96.4%	106%	99.4%	120%	97.3%	
COc1ccc(/C=C/C(=O)C(=O)/C=C/c2ccc(OC)c(OC)c2)cc1OC	96.6%	62.6%	2.82% (active)	0.571% (active)	68.6%	-0.679% (active)	84.3%	72.9%	23.4%	
Nc1c(Br)cc(Br)c2c1[nH]c(=O)c1ccccc12	98.6%	57%	80.1%	27.8%	31.5%	10.9%	68.6%	53.8%	80.8%	93.2%
Cc1c(O)c(=O)ccn1C1CCC(CC2CCC(n3ccc(=O)c(O)c3C)CC2)CC1 (stereo not drawn)	66.8%	10.2%	41.5%	38.6%	50.1%	35.7%	25.2%	50.9%	25.7%	
CC(C)(C)OC(=O)N1CCc2c(sc3ncnc(N/N=C/c4cccc5ccccc45)c23)C1	49.4%	8.53% (active)	32.8%	-8.22% (active)	36.9%	6.63% (active)	24.2%	4.77% (active)	14.4%	
CC(C)c1cc(N=O)cc(C(C)C)c1O	107%	105%	94.2%	90.2%	115%	98.6%	95.2%	108%	89.1%	101%
COc1cc(Cc2cc(-c3ccccc3)n[nH]c2=O)cc(OC)c1OC	56.6%	43.6%	72.9%	58.3%	75.5%	86.4%	64.6%	69%	30.9%	
O=C(Nc1ccc(OS(=O)(=O)c2ccccc2)cc1)C1CCCCC1	88.4%	84.3%	96.4%	96.7%	97.4%	104%	93.1%	105%	74%	
